# High-throughput results from PubChem BioAssay.
# Only some compounds are listed: those with a hit (about 6.1% of all), similar ones and a draw of the others.
# ALOX15 inhib – 15-hLO (ALOX15) enzyme inhibition | AID 887 | Potency, µM (highest dose often 57.1 µM), for inactives: at the top dose activity change, negative = inhibition, usual class: inhibitors | purified 15hLO-1, xylenol orange hydroperoxide absorbance | 1.4% of 74,000 active; note: nearly all actives have a fitted effect of over 55% in size
#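 40 nM 15hLO-1 + cpd, 15 min RT; start w/ 50 uM AA (final), 6 min RT; stop/detect w/ 200 uM XO + 300 uM Fe(II) in 50 mM H2SO4, 30 min; A573/A405. Buffer 25 mM Hepes pH 7.5, 0.01% Triton X-100. No-enzyme wells as negative control.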
# FLuc inh – blocks Photinus pyralis firefly luciferase activity. purified firefly luciferase, luminescence, 8 min. Potency, µM (titrated, usually from 57.1 µM), inactives show at the highest dose activity change, negative = inhibition, hits mostly inhibitors. 2.2% of 72,000 active; note: nearly all actives have a fitted effect of over 40% in size
# Target sequence (P08659 whole entry, looked up): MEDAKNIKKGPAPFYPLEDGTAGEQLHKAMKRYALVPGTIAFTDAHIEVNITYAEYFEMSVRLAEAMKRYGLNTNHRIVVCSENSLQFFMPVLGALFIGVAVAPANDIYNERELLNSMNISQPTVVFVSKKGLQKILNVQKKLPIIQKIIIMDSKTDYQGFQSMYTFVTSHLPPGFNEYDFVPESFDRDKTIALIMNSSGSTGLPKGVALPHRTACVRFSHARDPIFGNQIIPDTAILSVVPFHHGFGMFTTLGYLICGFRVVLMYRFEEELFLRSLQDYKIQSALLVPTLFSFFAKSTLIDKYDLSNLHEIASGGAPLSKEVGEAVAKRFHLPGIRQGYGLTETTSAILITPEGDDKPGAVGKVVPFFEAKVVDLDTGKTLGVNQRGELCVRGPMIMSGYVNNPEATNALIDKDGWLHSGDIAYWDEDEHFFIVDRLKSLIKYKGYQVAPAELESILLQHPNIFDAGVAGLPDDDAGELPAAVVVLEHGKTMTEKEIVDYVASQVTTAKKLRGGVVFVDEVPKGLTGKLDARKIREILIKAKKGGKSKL
#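 Titration-based qHTS; buffer 50 mM imidazole pH 7.2, 50 mM KCl, 7 mM MgCl2, 10 uM ATP, 0.01% Tween 20, 0.05% BSA; luciferase/luciferin detector mix added after compound; 8 min, ambient; luminescence.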
# ERK AVP inh – vasopressin-driven ERK pathway inhibition. 0.99% of 72,000 active. HEK293-V1b, vasopressin-stimulated pERK AlphaScreen. AID 995. Potency, µM (top dose mostly 57.5 µM), inactives show at the top dose activity, negative = inhibition, actives largely listed as inhibitors; note: nearly all actives have a fitted effect of over 55% in size
#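 qHTS, compounds titrated on V1b-expressing HEK293 cells. Preincubation 30 min at 37C, vasopressin 25 nM for 5 min, lysis 10 min, bead incubation 5 hr at room temperature.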
# Hsp90 Hop PPI – changes Hsp90-Hop TPR2A binding signal, up or down | 0.44% of 71,000 active | AID 595 | AlphaScreen TPR2A-His6 binding biotin-Hsp90 C-terminal peptide | Potency, µM (titrated, usually from 57 µM), for inactives: top-dose activity change, negative = inhibition; active = well fitted curve in either direction with a large enough effect; inconclusive = small, poorly fitted or top-dose-only effect, or another doubt
# Bst PK mod – modulators of Bacillus stearothermophilus pyruvate kinase; purified pyruvate kinase, luminescence ATP production; ribose 5-phosphate activator present at AC10; Potency, µM; 1.2% of 51,000 active; in the data active = potency below about 11 µM; inconclusive = mostly about 12 µM to 25 µM;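 the screen sought inhibitors and activators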;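 note: scaled between full activation by ribose 5 phosphate and full inhibition by luteolin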
# Tau filament bind – binds recombinant human tau filaments | Potency, µM (top dose mostly 57.1 µM), inactives show at the top dose activity change, negative = inhibition | P10636 | 2% of 71,000 active | recombinant tau filaments, thioflavin S fluorescence, 15 h; filaments grown with octadecylsulfate alongside compound;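 note: actives lower thioflavin S fluorescence by blocking filaments or displacing dye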
#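 His-tagged recombinant human tau (exons 2, 3 and 10 included), 1 uM, was induced to fibrillize by 30 uM sodium octadecylsulfate with compound present. After 15 h at 37 C, thioflavine S fluorescence (ex 450, em 510 nm) was read.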
# * hit, by the source's call; i = inactive; u = inconclusive; x = no result given; [ ] = remark or other dose. Unless noted, calls come from the whole dose curve; as a rule, active = well fitted curve in the direction sought with a large enough effect; inconclusive = small, poorly fitted or top-dose-only effect, or another doubt; inactive = no such curve, though single readings can be large; an effect the other way counts as inactive or inconclusive. Unless noted, % is set by controls: 0 for no effect and ±100 for the full control effect; potency is the fitted concentration of half-maximal effect.
SMILES,ALOX15 inhib,FLuc inh,ERK AVP inh,Hsp90 Hop PPI,Bst PK mod,Tau filament bind
CN1CCc2c(sc3c2c(=O)n(-c2ccccc2)c2nnc(SCc4ccccc4F)n32)C1,u,-1%,-9%,-10%,>57,13µM*
CN[C@@H]1[C@H](O)[C@H](NC)[C@@H]2O[C@]3(O)C(=O)C[C@@H](C)O[C@H]3O[C@@H]2[C@H]1O,x,-2%[11.4 µM],x,u,x,40µM*
NC1=CC(=O)c2cccc3cccc1c23,5µM*,-10%,36%,-18%,i,62%
N#Cc1c(N)oc(-c2ccc3c(c2)OCO3)c1-c1ccc2c(c1)OCO2,25µM*,1%,4%,-7%,>57,-12%
C1CCN2CC3CC(CN4CCCC[C@@H]34)C2C1 (stereo not given in full),-1%[25.6 µM],x,7%,x,x,x
CCSc1ccc2c(c1)N(CCCN1CCN(C)CC1)c1ccccc1S2,3%[25.6 µM],-6%[25.5 µM],5%[25.7 µM],-10%[26 µM],x,4µM*
CCSc1nnc(NC(=O)CSc2nnc(Cc3cccn3C)n2CCc2ccccc2)s1,-14%,0%,3%,-4%,>57,18%
CCOc1ccc2c(ccc(/C=C\c3cc(C)c4cccnc4c3O)[n+]2C)c1,69%[11.4 µM],-11%[11.4 µM],-5%[11.5 µM],u,x,0.63µM*
COC(=O)CC[C@@H](C)[C@@H]1CC[C@@H]2[C@@H]3CC[C@H]4C[C@@H](O)CC[C@@]4(C)[C@@H]3CC[C@]21C,16%[11.4 µM],3%[11.4 µM],1%[11.5 µM],1%[11 µM],x,21%[11.4 µM]
COC(=O)C/C=C\[C@@H](C)[C@@H](/C=N\O[C@@H](C)CN1CCCc2nc(C)c(C)cc21)OC,-1%[11.4 µM],2%[11.4 µM],14%[11.5 µM],x,x,x
CCOC(c1cc(OC)cc([N+](=O)[O-])c1OC)C(C)C(OC)[C@@H](C)/C=C/CC(=O)OC (stereo not given in full),9%[11.4 µM],x,11%[11.5 µM],x,x,x
O=C(c1cnccn1)N1CCC[C@@]2(CCN(c3ccncc3)C2)C1,41%,1%[11.4 µM],-16%,-4%,x,-8%
COc1ccc(C2c3c(oc4ccccc4c3=O)C(=O)N2c2ccccn2)cc1 (stereo not given),4%,2%,-11%,-3%,x,131%
COc1cccc(NC(=O)c2ccccc2-c2nc(-c3cccc(C)c3)no2)c1,-9%,-19%,-19%,6%,x,60%
CCCn1nc(NC(=O)c2cccs2)c2cc3cc(OC)ccc3nc21,u,10µM*,40%,u,i,94%
Cc1cc(-c2nnc(-c3cc4ccccc4oc3=O)o2)c(C)n1-c1ccccc1,-12%,-3%,-5%,2%,>57,3.2µM*
Cc1cc2nc(-c3ccc(SCC(=O)N4CCOCC4)nc3)[nH]c2cc1C,-3%,2.5µM*,-20%,-4%,2.1*,19%
CCN1C(=O)[C@H]2[C@H]3[C@H](O)[C@H](O)C/C(=N/OC[C@@H]4O[C@H](c5ccccc5)C=C[C@@H]4Oc4ccc(OC)cc4)[C@@H]3CC[C@@H]2C1=O,-2%[11.4 µM],2%[11.4 µM],-2%[11.5 µM],x,x,x
CCOC(=O)c1oc2ccc(Br)cc2c1NC(=O)CN1CCN(C)CC1,13%,3%,29%,-6%,x,35%
Cn1c(=O)n(CCc2ccccc2)c(=O)c2c1nc1n2CCCN1CCc1ccccc1,-29%,-1%,13µM*,-12%,>57,-24%
CCOC(=O)N1CCC(n2c(SCC(=O)NCCC3=CCCCC3)nc3ccccc3c2=O)CC1,16µM*,2%,2%,-1%,>57,-8%
O=C(c1cnccn1)N1CCC2(CC1)CN(Cc1ccccc1)C2,5%,-1%[11.4 µM],15%,-6%,x,-3%
N#CCCn1c(=O)c(-c2ccccc2)nc2cnc(N3CCNCC3)nc21,-5%,0%[11.4 µM],4%,-2%,x,21%
CN1CCN(c2cc3c(c4c2[nH]c2ccccc24)C(=O)CC(C)(C)C3)CC1,-17%,1%,32µM*,-3%[2.3 µM],x,-2%
COc1cccc(-c2csc(NC(C)=O)n2)c1,-19%,-28%,-13%,-1%,x,-1%
SMILES,ALOX15 inhib,FLuc inh,ERK AVP inh,Hsp90 Hop PPI,Bst PK mod,Tau filament bind
CCCCOC(=O)c1cc2c(cn1)[nH]c1ccccc12,7%[25.6 µM],u,-13%,-5%,x,-20%
CC(C)(C)NC(=O)C(c1ccncc1)N(C(=O)c1csnn1)C1CC1 (stereo not given),-10%,u,-10%,-2%,9.1*,-11%
COc1ccccc1OCC(=O)Nc1ccccn1,-7%,10µM*,2%,-2%,u,4%
COc1ccc(C(=O)COC(=O)c2ccco2)cc1,11%,6.3µM*,2%,0%,3.1*,-4%
Cn1c2c(c3ccccc31)CC/C2=N\O,25µM*,-4%,u,-8%,x,4%
NCCC[C@@H](CC(=O)N[C@@H]1CCCC[C@H]1C(=O)N[C@H](CC(=O)N[C@@H](CCC(=O)O)CC(=O)O)Cc1ccccc1)NC(=O)C[C@H](Cc1ccccc1)NC(=O)[C@@H]1CNCC[C@H]1N,x,x,x,-6%,x,13%
COC(=O)[C@@H]1C[C@@H]2CC[C@@H](O)C[C@@H]2N1Cc1ccc(N2CCOCC2)cc1,x,x,20%,x,x,x
COc1ccc(OC)c(S(=O)(=O)Nc2ccc(O)c(Sc3ncn[nH]3)c2)c1,13µM*,2%,-10%,-5%,>57,12%
O=C(COc1ccccc1O)Nc1ccc(Cl)cc1,-10%,-3%,2%,3%,11*,0%
CCCCOC(=O)C(C#N)c1nc2ccccc2nc1N1CCOCC1 (stereo not given),-22%,1%,-5%,u,>57,4µM*
O=C(c1cccc(F)c1)N1CCC[C@@]2(CCN(Cc3ccccc3)C2)C1,3%,0%[11.4 µM],-1%,0%,x,-4%
O=C(NCCN1CCOCC1)NC1(C(F)(F)F)Oc2ccc(Cl)cc2O1 (stereo not given),3.2µM*,0%,22%,1%,>57,0%
Cc1ccc(S(=O)(=O)N2CCN(C3CC(=O)N(Cc4ccccc4)C3=O)CC2)cc1C (stereo not given),5%,1%,9%,-4%,>57,-9%
Cn1cccc1C(=O)OCC(=O)c1cc2ccccc2o1,-7%,25µM*,-4%,-3%,>57,16µM*
CC(=O)Nc1ccc(SCC(=O)c2cc(C)n(Cc3cccs3)c2C)cc1,-1%,-3%,4%,-2%,>57,188%
CC(C)(C)NC(=O)c1ccccc1-c1nc(-c2ccccc2Cl)no1,6%,20µM*,25%,u,x,5%
Cc1cc(C(=O)CSc2nnc(-c3cccnc3)n2-c2ccccc2F)c(C)n1C,16µM*,-2%,-25%,-12%,>11,88%
O=C(O)c1cc(S(=O)(=O)Nc2ccc(O)cc2)ccc1Cl,1%,x,x,x,x,x
COc1cc(C2c3c(oc4cc(C)c(C)cc4c3=O)C(=O)N2c2cc(C)ccn2)ccc1O (stereo not given),-6%,2%,9%,u,>57,5µM*
Cc1cc(C)nc(NC(=O)c2cc3ccccc3o2)n1,0%,x,x,x,x,x
CCCCOc1cccc(C(=O)Nc2ccc(N3CCN(CC)CC3)cc2)c1,-8%,-3%,-21%,-5%,>57,20µM*
COc1ncc2nc(-c3ccccc3)c(=O)n(C3CC3)c2n1,4%,2%[11.4 µM],u,-5%,x,2%
